Laboratory results as given in PubChem BioAssay AID2551 (National Center for Advancing Translational Sciences (NCATS), 2010).
Out of some 310,000 compounds screened, about 17,000 (5.5%) were called active. Roughly 11% stayed inconclusive and do not appear here. Calls come from the whole dose curve; as a rule, active = well fitted inhibition curve with a large enough effect; inconclusive = small, poorly fitted or top-dose-only effect, or effect the other way; inactive = no such curve, though single readings can be large or run the other way. The full list was thinned out, with actives kept by preference.

target: Nuclear receptor ROR-gamma (Mus musculus) (UniProt P51450); test: qHTS for inhibitors of ROR gamma transcriptional activity; details: Drosophila S2 Gal4-RORgamma UAS-luciferase reporter, 20 h; series mostly up to 53.6 µM; activity change, negative = inhibition: at the top concentration; note: nearly all actives have a fitted effect of over 60% in size
Sequence (P51450 whole entry, looked up, the tested form may be a part): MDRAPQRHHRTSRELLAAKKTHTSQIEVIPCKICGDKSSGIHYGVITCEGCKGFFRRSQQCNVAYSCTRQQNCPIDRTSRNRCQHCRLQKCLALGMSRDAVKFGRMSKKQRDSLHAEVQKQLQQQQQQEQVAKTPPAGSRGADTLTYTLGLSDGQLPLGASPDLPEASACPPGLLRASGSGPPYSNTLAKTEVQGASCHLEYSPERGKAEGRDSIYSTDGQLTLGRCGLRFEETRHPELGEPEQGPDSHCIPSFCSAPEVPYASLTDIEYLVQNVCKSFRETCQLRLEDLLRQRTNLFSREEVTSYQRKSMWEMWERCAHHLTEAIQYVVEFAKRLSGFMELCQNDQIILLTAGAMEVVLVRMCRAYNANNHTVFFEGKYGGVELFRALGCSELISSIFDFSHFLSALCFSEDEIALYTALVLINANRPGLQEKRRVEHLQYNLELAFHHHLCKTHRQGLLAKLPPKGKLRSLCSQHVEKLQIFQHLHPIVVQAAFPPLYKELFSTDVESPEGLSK
Procedure, shortened: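 Using a luciferase readout, inhibitors were identified by reduced reporter activity in Drosophila cells coexpressing a copper-inducible Gal4–ROR gamma fusion and UAS-driven Photinus luciferase, incubated 20 hr after 700 uM copper sulfate.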
% is set by controls: 0 for no effect and ±100 for the full control effect; potency is the fitted concentration of half-maximal effect.

Activity change, negative = inhibition, inactive:
CCN(CC)S(=O)(=O)c1ccc(N2CCOCC2)c(NC(=O)C2CSC3(C)CCC(=O)N23)c1 (configuration not stated) -10.9%
CCCCNC(=O)N(O)C1N(/N=C/c2ccc(N(C)C)cc2)C(=S)SC1(C)C (configuration not stated) -35.3%
CCOc1ccccc1/C=N/NC(=O)CNC(=O)COc1ccccc1 12.2%
Cc1cc(/C=C2\SC(=O)N(C)C2=O)c(C)n1-c1cccc(C(=O)O)c1 20.7%
Cc1nonc1NC(=O)c1oc2ccccc2c1C -0.26%
O=C(CCN1C(=O)[C@@H]2Cc3ccccc3CN2C1=O)NCCc1ccccc1 -0.45%
Cc1ccc(/C=C2/SC(=S)N(CCC(=O)NCCCN3CCOCC3)C2=O)cc1 28.6%
Cc1ccc2cc(/C=N/Nc3ccc(C(=O)O)cc3)c(Cl)nc2c1 -43.4%
O=C(CC1CCCCC1)NCc1ccccc1 -26.9%
COc1ccc(C(=O)Nc2ccc(N3CCC(C)CC3)cc2)cc1Br 4.83%
Cc1ccccc1/C=C\c1nc(O)c([N+](=O)[O-])c(=O)[nH]1 21.3%
O=C(c1ccc2nc(N3CCOCC3)sc2c1)N1CCN(c2ccc(Cl)cc2)CC1 28.8%
CN(c1ccc(OCC(=O)O)cc1)S(=O)(=O)c1ccc2ccccc2c1 -8.22%
CCc1ccc(-c2cc(C)no2)cc1S(=O)(=O)NCCc1ccc(S(N)(=O)=O)cc1 25.5%
CN(Cc1ccc(F)cc1Cl)S(=O)(=O)c1cccs1 13.6%
Cc1cc(NC(=O)CSc2nnnn2-c2ccc(F)cc2)no1 -1.67%
CSc1ccc(/C=N\NC(=O)COc2ccc(Cl)cc2Br)cc1 -30.3%
CCC(=O)Nc1ccc(C(=O)NNC(=O)c2ccc(Cl)cc2)cc1 10%
COCCn1cnc2c1c(=O)n(CC(=O)NN)c(=O)n2Cc1ccccc1 -27.2%
Cc1cc(=O)oc2cc(OCC(=O)Nc3nnc(C4CC4)s3)ccc12 -12.9%
COc1cccc(NC(=O)N2CCCC2C(=O)NC2CCCCC2)c1 (configuration not stated) -5.05%
O=C(Cc1cc(=O)[nH][nH]1)N/N=C/c1ccccc1[N+](=O)[O-] 7.28%
Cc1ccc(C(=O)NCCN2CCOCC2)cc1C -24.5%
CC(C)(COC(=O)Nc1ccccc1)COC(=O)Nc1ccccc1 -2.91%
CC1(C)Cc2c(sc(NC(=O)C(=O)N3CCOCC3)c2C#N)CO1 11.5%
Cc1ccccc1N1CCN(C2CCCN(C(=O)c3cn4c(C)cccc4n3)C2)CC1 (configuration not stated) -3.69%
O=C(N/N=C/c1ccco1)c1ccc(C(=O)N/N=C/c2ccco2)o1 18.2%
COc1ccc(N(CC(=O)NCc2ccc(F)cc2)C(=O)CCC(=O)Nc2nccs2)cc1 -29.3%
CCc1ccc(NC(=O)CS(=O)CC(=O)NCCCc2ccccc2)cc1 (configuration not stated) -11.9%
CNC[C@H](CC1CCCCC1)NC[C@H](NCCC1CCCC1)[C@H](C)O -39.4%
COc1ccc(/C=C(/CC(=O)Nc2ccc(C)cc2)c2nc3ccccc3s2)cc1 33.7%
Cc1cccc(-c2cc(=O)c3cc(C)ccc3o2)c1 -18.1%
CCN(CC)CCN1C(=O)C2C(C(=O)Nc3ccc(Br)cc3)C3C=CC2(O3)C1C(=O)NC1CCCCC1 (configuration not stated) 3.48%
O=C(NC1CCCC1)C(c1ccc(Cl)cc1)N(C(=O)c1csnn1)C1CC1 (configuration not stated) 0.541%
Cc1cc(C)cc(C(=O)NCCN2CCOCC2)c1 -10.6%
CC1CCCN(S(=O)(=O)c2ccc(C(=O)Nc3nnc(-c4ccncc4)o3)cc2)C1 (configuration not stated) 52.2%
C=CCOc1ccccc1/C=N/NC(=O)Cc1ccccc1 -31.9%
O=S(=O)(c1ccc(Cl)cc1)c1nc(-c2ccccc2F)oc1NCCN1CCOCC1 38.8%
O=C(COc1ccc(-c2ccccc2)cc1)NN=C1CCCC1 -25.1%
CCc1ccc2[nH]c(=O)c(Cc3ccccc3)c(O)c2c1 14.8%
C=CCn1c(=O)c(C(=O)Nc2ncccc2O)c(O)c2ccccc21 -18%
CCN(CC)S(=O)(=O)c1ccc(N2CCN(C)CC2)c(NC(=O)Nc2ccccc2F)c1 -26.7%
COc1ccc(C(=O)COC(=O)CNC(=O)c2cccs2)cc1Br -7.43%
Cc1cc(Cl)c2oc(C(=O)N(C)C(C)c3ccccn3)c(C)c2c1 (configuration not stated) 12.6%
O=C(Nc1cccc(-c2cscn2)c1)C1CCN(Cc2ccsc2)CC1 5.59%
CCN(CC)c1ccc(C(=O)Nn2c(C)nc3ccccc3c2=O)cc1 -16.6%
Cc1ccc(C(=O)N(CC(=O)NC2CCCC2)c2ccc(F)cc2)s1 -5.56%
CN(C)S(=O)(=O)c1cccc(NC(=S)NCc2ccc3c(c2)OCO3)c1 32.3%
COc1ccc(C=Nc2cccc3ncccc23)cc1 -11%
COc1ccc(NC(=O)CNC(=O)Cc2ccccc2)cc1OC 0.651%
COc1ccc(C(C(=O)NC(C)(C)C)N(Cc2ccc(F)cc2)C(=O)CCC(=O)Nc2cc(C)on2)cc1 (configuration not stated) 21.9%
COCCC(=O)N1CCC(Oc2ccc(C(=O)NCc3ccon3)cc2)CC1 -0.109%
CCOC(=O)C1CN(S(=O)(=O)c2ccc(OC)cc2)c2cc(Cl)ccc2O1 (configuration not stated) -1.61%
COc1ccc2cc(C(=O)O)n(CC(=O)c3ccccc3)c2c1 10.7%
COc1ccc(Cc2nc3ccc(C(=O)N4CCC(N(C)C)C4)cc3o2)cc1 (configuration not stated) 6.86%
COCCn1c(-c2ccc(OC)c(OC)c2)nc2ccccc21 -28.3%
O=C(NCc1cccs1)c1ccc(CS(=O)Cc2ccccc2Cl)o1 (configuration not stated) 42.8%
COc1ccc(Cc2nnc(NC(=O)c3ccc(OC)cc3OC)s2)cc1 19.7%
O=C(CCn1ccc([N+](=O)[O-])n1)Nc1nccs1 12.8%
O=C1C(=O)N(CC2COc3ccccc3O2)c2ccccc21 (configuration not stated) -0.423%
O=C(NCCO)C(=O)NCC(c1ccc2c(c1)OCO2)N1CCN(c2ccc(F)cc2)CC1 (configuration not stated) 1.74%
COc1ccc(N2CCC(N3CCN(C)C(CCO)C3)CC2)cc1 (configuration not stated) -13.7%
COCCN1C(=O)N[C@@H](CCc2ccccc2)[C@H](C(C)=O)[C@H]1C 21.6%
COc1ccc(CNC(=O)C(c2ccc(O)cc2)N(Cc2ccco2)C(=O)c2snc(C(N)=O)c2N)cc1 (configuration not stated) 42.5%
CCOC(=O)CNC(=O)CSc1ncccc1-c1nc2ccccc2[nH]1 43.9%
COc1ccc(NC(=O)N2CCC(Cc3ccccc3)CC2)cc1 23.2%
COC(=O)COc1ccc2oc(=O)cc(C)c2c1 -35%
Cc1ccc(Nc2nc(-c3sc(NC(=O)c4ccccc4)nc3C)cs2)cc1 -23.5%
COc1cc(C(=S)NCc2ccccc2)cc(Br)c1O 15.3%
CC(=O)c1ccc(N2CCN(S(=O)(=O)c3ccc4c(c3)CC(=O)N4C)CC2)cc1 25.1%
CCOc1ccccc1NC(=O)Cn1ncc2ccc([N+](=O)[O-])cc21 -2.79%
CCCCNC(=O)c1cn(CC)c2cc(N3CCN(C(=O)c4ccco4)CC3)c(F)cc2c1=O 4.18%
COc1ccc(/C=C/NC(=O)c2ccc(OC)cc2)cc1 -26.7% [at 10 µM]
C=CCOc1ccccc1NC(=O)CN1C(=O)CNC1=O -31.8%
Cc1cc(NC(=O)CCN2CCN(Cc3ccccc3)CC2)ccc1Br 18.5%
COc1cccc(/C=N/Nc2ccc(Cl)nn2)c1 -7.53%
Cc1ccc(CN(CC(=O)NCC2CCCO2)S(=O)(=O)c2ccc(C)cc2)cc1 (configuration not stated) -3.1%
COc1cc(C(=S)NC2CCCCC2)ccc1O -15.6%
Cc1cccc(-c2c(NC(=O)c3ccco3)oc3ccc(Cl)cc3c2=O)c1 -0.588%
Cc1ccc(C(=O)O/N=C(\N)c2ccccn2)cc1Cl 35.7% [at 1.91 µM]
OCC(CO)NC1C[C@](O)(CO)[C@@H](O)[C@H](O)[C@H]1O (some centres not stated) 4.55% [at 10 µM]
CCC(C)N1C(=S)SC(C)(C)C1N(O)C(=O)NC1CCCCC1 (configuration not stated) -15.4%

Potency, active:
CC(C)(C)c1nnc(N/N=C/c2ccc(O)cc2)n(N)c1=O 1.26 µM
COc1ccc(C(=O)NC(=S)NC2CCCCC2)cc1 2.82 µM
Oc1oc(-c2ccccc2Br)nc1/C=N/c1ccccn1 8.91 µM
COc1ccccc1NC(=S)NC(=O)C(C)C 5.01 µM
COc1ccc(C(=O)NC(=S)N2CCCCC2c2cccnc2)cc1OC (configuration not stated) 0.891 µM
COc1ccc(-c2[nH]ncc2/C=N/NC(=O)c2cc(Br)ccc2O)c(OC)c1 2.24 µM
COc1ccc(/C=C/C(=O)NC(=S)NN2CCCCC2c2cccnc2)cc1 (configuration not stated) 7.08 µM
CC1CC2=C(CC1/C=N/NC(N)=S)C(C)(C)CCC2 (configuration not stated) 1.41 µM
O=C(Cn1cnc2ccccc21)N/N=C/c1ccco1 12.6 µM
COc1cccc2c(C)c(C(=O)O)[nH]c12 2 µM
Cc1ccc2nc(-c3ccc(NC(=O)CN(C)S(=O)(=O)c4ccccc4)cc3)sc2c1 2 µM
C=CC[n+]1c(-c2ccc(C)cc2)csc1NNC(=O)Nc1ccccc1 14.1 µM
CCN(Cc1ccccc1)C(=O)CN1C(=S)NC(C)(C)CC1C (configuration not stated) 11.2 µM
CCc1ccc(-c2nn(-c3ccccc3)cc2CSC(=N)N)cc1 11.2 µM
O=C(O)c1cccc(S(=O)(=O)Nc2ccc(O)cc2Sc2nc3ccccc3s2)c1 10 µM
O=C(CCCCCn1c(=S)[nH]c2cc3c(cc2c1=O)OCO3)N1CCN(c2ccc(F)cc2)CC1 4.47 µM
C/C(CC(C)C)=N\Oc1nc(C)cc(C)n1 6.31 µM
c1ccc(-c2noc(-c3cccs3)n2)nc1 1.26 µM
CC(=O)c1ccc(NC(=S)NC(=O)CC(C)C)cc1 12.6 µM
Cc1ccc(-n2c(-c3ccc(Cl)cc3)n[nH]c2=S)cc1 3.16 µM
